Assay [1] can be described thus: qHTS assay to identify small molecule antagonists of the retinoid-related orphan receptor gamma (ROR-gamma) signaling pathway - cell viability counter screen (AID 1159520). Further: nearly all actives have a fitted effect of over 50% in size. Further: potency means the concentration at half of the fitted maximal effect. In short, it runs like this:
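Tet-on ROR gamma CHO cells (1,000/well) were plated 4 hr, given compounds in DMSO for 2 hr at 37 C, then induced with 1 uM final doxycycline for 16 hr. Viability was read as ATP by CellTiter-Glo luminescence after 30 min.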

Assay [2] deals with Nuclear receptor ROR-gamma (Homo sapiens) (UniProt P51449). Briefly: qHTS assay to identify small molecule antagonists of the retinoid-related orphan receptor gamma (ROR-gamma) signaling pathway (AID 1159521; further: nearly all actives have a fitted effect of over 50% in size; further: potency means the concentration at half of the fitted maximal effect). In short, it runs like this: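 Screening format: cell-based luciferase reporter in CHO cells with doxycycline-inducible RORγ. Compound pre-exposure lasts 2 h, doxycycline is 1 uM final, induction runs 16 h at 37 C, and ONE-Glo luminescence is read.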

Assay [3] can be described thus: qHTS assay to identify small molecule agonists of the AP-1 signaling pathway - cell viability counter screen (AID 1159525; calls by dose curve; further: nearly all actives have a fitted effect of over 55% in size; further: potency means the concentration at half of the fitted maximal effect). In short, it runs like this: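 ME-180 AP-1-bla, 2500 cells/well, Opti-MEM + 0.5% dialyzed FBS; overnight 37 °C; cpd 15-pt titration, 5 h 37 °C; CellTiter-Glo 30 min RT; luminescence read; normalised to TOAB and DMSO controls.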
Assay [4] has as its target Retinoic acid receptor RXR-alpha (Homo sapiens) (UniProt P19793). Kind of assay: qHTS assay to identify small molecule agonists of the RXR signaling pathway (AID 1159527; calls by dose curve; further: nearly all actives have a fitted effect of over 35% in size). In short, it runs like this: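 Fluorescence ratio readout (460 vs 530 nm) from GeneBLAzer RXR-alpha HEK 293T cells after 16 hr compound treatment; cells seeded 5 hr beforehand in low-serum, charcoal-stripped medium.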

Assay [5] in a line: qHTS assay to identify small molecule agonists of the AP-1 signaling pathway (AID 1159526; calls by dose curve; further: potency means the concentration at half of the fitted maximal effect).
A short description of assay [6]: qHTS assay to identify small molecule antagonists of the vitamin D receptor (VDR) signaling pathway - cell viability counter screen (AID 743225). Further: nearly all actives have a fitted effect of over 50% in size. Further: potency means the concentration at half of the fitted maximal effect. The method in brief:
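In this counter screen, VDR-bla HEK 293T cells receive test compound plus 3 nM final calcitriol for 16 h at 37C. Room-temperature steps of 2 h with the beta-lactamase substrate, then 30 min with CellTiter-Glo, precede the luminescence read.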

Assay [7] is described as follows: qHTS assay to identify small molecule agonists of the vitamin D receptor (VDR) signaling pathway - cell viability counter screen (AID 743224). Further: nearly all actives have a fitted effect of over 50% in size. Further: potency means the concentration at half of the fitted maximal effect. In short, it runs like this:
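VDR-bla cells, 4 h after plating, exposed to compounds for 16 h at 37C; viability then read in the same wells as CellTiter-Glo luminescence after 30 min at room temperature, following the bla FRET read.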

The structures appear in SMILES notation. Where “and” joins values, the source holds several entries; their conditions need not be identical. Equal values may be shown once. Inconclusive results are not listed. A number with no mark means an inactive call. Calls of active or inactive are those of the source. Unless noted, the call rests on the fitted dose curve; in most records, active means well fitted curve in the direction sought with a large enough effect in the repeat runs; inconclusive means weak or mixed curves; inactive means no such curve, though single readings can be large; an effect the other way counts as inactive or inconclusive.

Chain of Retinoic acid receptor RXR-alpha (Homo sapiens) (P19793 whole entry, looked up): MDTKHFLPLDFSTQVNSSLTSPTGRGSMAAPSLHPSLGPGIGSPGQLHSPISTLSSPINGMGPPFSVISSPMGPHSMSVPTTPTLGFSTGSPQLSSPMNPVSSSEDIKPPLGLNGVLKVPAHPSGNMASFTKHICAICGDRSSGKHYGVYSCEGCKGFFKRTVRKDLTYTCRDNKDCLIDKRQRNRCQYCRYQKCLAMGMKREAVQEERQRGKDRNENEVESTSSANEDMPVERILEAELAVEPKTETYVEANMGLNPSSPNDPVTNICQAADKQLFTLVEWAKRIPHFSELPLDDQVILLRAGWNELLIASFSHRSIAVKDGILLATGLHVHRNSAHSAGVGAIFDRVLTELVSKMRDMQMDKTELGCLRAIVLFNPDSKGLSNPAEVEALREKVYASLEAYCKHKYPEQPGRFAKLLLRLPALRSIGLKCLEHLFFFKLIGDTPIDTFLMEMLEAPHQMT

For `NC(=O)CCl`, the Potency result in assay [1], in assay [2] and in assay [3] was “inactive” each time. Further, the call in assay [4] was inactive.
Take `NC(=O)c1ccc(N)nc1`: the results for the Potency in assay [1] and in assay [2] were 1.22 µM (active) and 0.611 µM (active), respectively. Moreover, the Potency result in assay [5] was “inactive”.
Turning to `CCOP(=S)(OCC)SCS(=O)(=O)C(C)(C)C`, the Potency result in assay [1], in assay [2] and in assay [3] was “inactive” throughout. Also, the compound was classed as inactive in assay [4].
As for `CNC(C)Cc1ccc2c(c1)OCO2` (stereo not given), the Potency entry in assay [6], in assay [2] and in assay [3] was “inactive” each time.
As for `C[C@@H](Oc1ccc(Cl)cc1Cl)C(=O)O`, the Potency result in assay [2], in assay [3] and in assay [5] was “inactive” each time.
Regarding `CC(C)(COCC1CO1)COCC1CO1` (stereo not given), the Potency entry in assay [3] and in assay [5] was “inactive” each time. Also, the compound was called inactive in assay [4].
As to `N#CCCC(Br)(C#N)CBr` (stereo not given), the Potency in assay [7] is 43.6 µM (active); in assay [1], 19.3 µM (active); in assay [2] it was 21.7 µM (active).
For the compound `Clc1ccc(CSC(Cn2ccnc2)c2ccc(Cl)cc2Cl)cc1` (stereo not given), the Potency in assay [7] and in assay [2] was 29.8 µM (active) each time. The Potency entry in assay [1] is “inactive”.
On to `Nc1c(Oc2ccccc2)cc(O)c2c1C(=O)c1ccccc1C2=O`, for which the Potency entry in assay [2] and in assay [3] was “inactive” throughout. Besides, in assay [4], the call was inactive.
In the case of `ClCCN1CCOCC1`, the Potency result in assay [2], in assay [3] and in assay [5] was “inactive” each time. Further, the result in assay [4] was inactive.
`CC(C)CBr`: the Potency result in assay [2], in assay [3] and in assay [5] was “inactive” throughout. Also, the result in assay [4] was inactive.
With `Cc1cccc(OP(=O)(Oc2cccc(C)c2)Oc2cccc(C)c2)c1`, the Potency entry in assay [1], in assay [3] and in assay [5] was “inactive” throughout. Moreover, the result in assay [4] was inactive.
Take `C[C@]12CC[C@H](O)C[C@H]1CC[C@@H]1[C@@H]2C[C@@H](O)[C@]2(C)[C@@H](C3=CC(=O)OC3)CC[C@]12O`: the Potency result in assay [1], in assay [2] and in assay [5] was “inactive” throughout.
For `CCOP(=S)(OCC)SCS(=O)(=O)CC`, the Potency result in assay [1], in assay [3] and in assay [5] was “inactive” each time. Moreover, the compound was classed as inactive in assay [4].
On to `CC(Cl)CN(C)C` (stereo not given), for which the Potency result in assay [2] and in assay [3] was “inactive” throughout.
Consider `Oc1ccccc1Br`, for which the Potency result in assay [2], in assay [3] and in assay [5] was “inactive” throughout. For the same compound, the compound was classed as inactive in assay [4].
For `Cl/C=C\CCl`, the Potency entry in assay [2], in assay [3] and in assay [5] was “inactive” in each case. Moreover, the compound was classed as inactive in assay [4].
For the compound `COC(=O)N(C(=O)N1COC2(C(=O)OC)Cc3cc(Cl)ccc3C2=N1)c1ccc(OC(F)(F)F)cc1` (stereo not given), in assay [2], the Potency is 23.7 µM (active). Further, the Potency entry in assay [3] is “inactive”.
Regarding `O=C(Nc1ccc2[nH]ccc2c1)c1cc2cc(F)ccc2n1Cc1cccc(F)c1`, the Potency was 43.6 µM (active) in assay [7]; 43.6 µM (active) in assay [6]; 48.6 µM (active) in assay [1]; 43.3 µM (active) in assay [2]; 27.5 µM (active) in assay [3].
For `OC(Cc1ccccc1Cl)(Cn1cncn1)C1(Cl)CC1` (stereo not given), the Potency result in assay [1], in assay [3] and in assay [5] was “inactive” throughout. The result in assay [4] was inactive.
With `CC(C)C(=O)Cl`, the Potency entry in assay [1], in assay [3] and in assay [5] was “inactive” each time. Further, in assay [4], the result was inactive.
`CCc1cc(C)cc(CC)c1-c1c(OC(=O)C(C)(C)C)n2n(c1=O)CCOCC2`: the Potency result in assay [1], in assay [2] and in assay [3] was “inactive” each time. Moreover, in assay [4], the result was inactive.
`Fc1ccc(Oc2ccnc3cc(Cl)cc(Cl)c23)cc1`: the Potency in assay [7] is 49 µM (active). Also, the Potency result in assay [6] and in assay [2] was “inactive” each time.
Take `C[C@@H]1O[C@@H](O[C@@H]2C=C3CC[C@@H]4[C@H](CC[C@]5(C)[C@@H](c6ccc(=O)oc6)CC[C@]45O)[C@@]3(C)CC2)[C@H](O)[C@H](O)[C@H]1O`: the Potency in assay [7] was 0.0133 µM (active); in assay [6], 0.0134 µM (active); in assay [1], 21.1 µM (active); in assay [2], 15 µM (active). Besides, in assay [5], the Potency result is “inactive”.
`CCCCCCCCCCBr`: the Potency result in assay [2] and in assay [3] was “inactive” in each case. In addition, the compound was classed as inactive in assay [4].
As for `CCCCOP(=O)(CCCC)OCCCC`, the Potency result in assay [1], in assay [3] and in assay [5] was “inactive” throughout. Further, the compound was called inactive in assay [4].
On to `CCSC(C)CC1CC(=O)C(/C(CC)=N/OC/C=C/Cl)=C(O)C1` (stereo not given), for which the Potency result in assay [2], in assay [3] and in assay [5] was “inactive” each time. The compound was called inactive in assay [4].
On to `CN(C)S(=O)(=O)N(SC(F)(Cl)Cl)c1ccccc1`, for which the Potency in assay [7] is 15.5 µM (active); in assay [6], 27.5 µM (active); in assay [1], 5.45 µM (active); in assay [2], 4.86 µM (active); in assay [3], 34.7 µM (active).
Take `CCc1ccccc1C`: the Potency entry in assay [2], in assay [3] and in assay [5] was “inactive” throughout. Also, the compound was classed as inactive in assay [4].
For the compound `O=[N+]([O-])c1cc([N+](=O)[O-])c2ccccc2c1`, the Potency result in assay [7], in assay [6], in assay [1] and in assay [2] was “inactive” each time.
For `COc1ccc(OC)c(C=O)c1`, the Potency result in assay [1], in assay [2] and in assay [3] was “inactive” each time. In assay [4], the call was inactive.
On to `O=C1c2ccccc2C(=O)C1C(=O)C(c1ccccc1)c1ccc(Cl)cc1` (stereo not given), for which the Potency in assay [7] was 21.9 µM (active); in assay [1], 30.6 µM (active); in assay [2], 5.45 µM (active). For the same compound, in assay [3], the Potency result is “inactive”.
In the case of `O=CC(Br)(Br)Br`, the Potency in assay [7] is 17.3 µM (active); in assay [6], 48.8 µM (active); in assay [1], 7.67 µM (active); in assay [5], 7.74 µM (active). Further, the Potency entry in assay [2] is “inactive”.
For `CC(=O)c1cc(C(C)(C)C)cc2c1CCC2(C)C`, the Potency in assay [7] was 49 µM (active). The Potency result in assay [6], in assay [1], in assay [2] and in assay [3] was “inactive” in each case.
For the compound `Clc1ccc(-c2ccccc2)cc1`, the Potency result in assay [2], in assay [3] and in assay [5] was “inactive” in each case. In addition, the call in assay [4] was inactive.
In the case of `c1cc[c]([Sb]([c]2ccccc2)[c]2ccccc2)cc1`, the Potency in assay [2] is 61.1 µM (active).
Regarding `O=C/C(Cl)=C(/Cl)C(=O)O`, the Potency result in assay [7], in assay [6] and in assay [5] was “inactive” throughout. Besides, the Potency in assay [2] is 13.7 µM (active) and 21.7 µM (active).
Consider `N#Cc1c(-c2ccc(Cl)cc2)[nH]c(C(F)(F)F)c1Br`, for which the Potency in assay [2] was 0.137 µM (active). Further, the Potency entry in assay [3] was “inactive”.
`OC(c1ccc(Cl)cc1)(c1ccc(Cl)cc1)C(Cl)(Cl)Cl`: the Potency in assay [1] is 61.1 µM (active). In addition, in assay [3], the Potency result was “inactive”.

(Values after PubChem BioAssay (Tox21).)
